Inconclusive results are not listed. Activity calls are given as the source filed them. Unless noted, the call rests on the fitted dose curve; in most records, active means well fitted inhibition curve with a large enough effect; inconclusive means small, poorly fitted or top-dose-only effect; inactive means flat fitted curve, though single readings scatter.

Test [1] in a line: qHTS drug screen for cell cycle checkpoint inhibitors in PARPi-resistant BRCA-mutant ovarian cancer cell lines. (AID 1963452; calls by dose curve; further: potency means the concentration at half of the fitted maximal effect). To be noted: PEO1/OlaR viability, CellTiter-Glo luminescence, 96 h; for Z-AUC: stronger effect = lower value. The essentials: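 PEO1, PEO4 and PEO1/OlaR ovarian cancer cells, 600 per well, exposed 96 h at 37C to a dilution series. Viability read by CellTiter-Glo luminescence, normalized to DMSO and empty wells; activity summarized as Z-AUC.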

Test [2] is described as follows: qHTS for identification of novel therapeutic agents for treatment of microphthalmiaassociated transcription factor (MiT) renal cell carcinoma (RCC) (AID 1963991). The following applies: CellTiter-Glo, 48 h, stronger effect = lower value. The essentials:
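Viability of three TFE3-fusion renal carcinoma lines measured by CellTiter-Glo after 48 h treatment with each of 1912 compounds at 11 concentrations. Responses scaled between DMSO (100%) and empty wells (0%) before curve fitting.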
In general terms: In qHTS, concentration-response curves come from the screen itself.

A short description of test [3]: qHTS profiling for inhibitors of Plasmodium falciparum proliferation (AID 504749). Further: nearly all actives have a fitted effect of over 60% in size. Further: potency means the concentration at half of the fitted maximal effect.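 On activity, negative = inhibition: 0% = DMSO vehicle and full inhibition = artemisinin control.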 To be noted: P. falciparum in erythrocytes, SYBR Green DNA, 72 h. The essentials: (§1)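 Three-day growth assay of blood-stage parasites in erythrocytes (0.3% parasitemia, 2.5% hematocrit) at 37 C, 5% CO2, quantified by SYBR Green DNA staining after overnight detergent lysis.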
For test [4], the system named is 7G8. The test is described as above. The following applies: P. falciparum in erythrocytes, SYBR Green DNA, 72 h; series mostly up to 28.7 µM. The essentials:
as §1

For test [5], the system named is AA1029. The description is as above. The following applies: P. falciparum in erythrocytes, SYBR Green DNA, 72 h; series mostly up to 28.7 µM. The essentials:
as §1

In test [6] the test system is AS120. Described as above. To be noted: P. falciparum in erythrocytes, SYBR Green DNA, 72 h; series mostly up to 28.7 µM. In a few lines:
as §1

Test [7] concerns ATS189. The test is described as above. The following applies: P. falciparum in erythrocytes, SYBR Green DNA, 72 h; series mostly up to 28.7 µM. The essentials: as §1
The subject of test [8] is ATS95. The description is as above. To be noted: P. falciparum in erythrocytes, SYBR Green DNA, 72 h; series mostly up to 28.7 µM. In a few lines:
as §1

The subject of test [9] is C2A. The test is described as above. The following applies: P. falciparum in erythrocytes, SYBR Green DNA, 72 h; series mostly up to 28.7 µM. The essentials:
as §1

In test [10] the test system is CP185. Described as above. To be noted: P. falciparum in erythrocytes, SYBR Green DNA, 72 h; series mostly up to 28.7 µM. In a few lines:
as §1

In test [11] the test system is 3D7. Described as above. The following applies: P. falciparum in erythrocytes, SYBR Green DNA, 72 h; series mostly up to 28.7 µM. The essentials: as §1
[12] abbreviates: measured here: PEO1 parental Z-AUC.
Setting [13] is: TFE3-RCC UOK109 viability, measured here: UOK109 Z-AUC.
The mark [14] stands for this setting: TFE3-RCC viability, measured here: UOK124 Z-AUC.
Where [15] appears, read: TFE3-RCC viability, measured here: UOK145 Z-AUC.
Setting [16] is: at 28.7 µM (top of the series), parasite line A.
[17] abbreviates: at 28.7 µM (top of the series), parasite line B.

Take `COc1ncnc(NS(=O)(=O)c2ccc(N)cc2)c1OC`: the Z-AUC was 1.84 (inactive) in test [1], 1.63 in test [1] (setting [12]) and 1.91 in test [1] (measured here: PEO4 Z-AUC). Also, the z-score in test [2] (setting [13]) stood at 0.466; in test [2] (setting [14]) it was 0.339; in test [2] (setting [15]), 0.671. Further, the results for the activity, negative = inhibition in [3] (setting [16]) and in test [3] (setting [17]) were -18.9% (inactive) and 11.3% (inactive), respectively. The Potency result in test [4], in test [5], in test [6], in test [7], in test [8] and in test [9] was “inactive” each time. The Potency entry in test [10] is “inactive”.

With `Cc1nnc(NS(=O)(=O)c2ccc(N)cc2)s1`, the Z-AUC in test [1] is 1.31 (inactive); in test [1] (setting [12]) it was 0.997; in test [1] (measured here: PEO4 Z-AUC) it was 1.46. Besides, the figures for the activity, negative = inhibition in [3] (setting [16]) and in test [3] (setting [17]) were 1.45% (inactive) and 11.3% (inactive), respectively. The Potency entry in test [11], in test [4], in test [5], in test [6], in test [7] and in [8] was “inactive” throughout. Besides, the Potency entry in test [9] and in test [10] was “inactive” each time.

As to `COc1cc([C@@H]2c3cc4c(cc3[C@H](O)[C@H]3COC(=O)[C@H]23)OCO4)cc(OC)c1OC`, the Potency was 0.0174 µM (active) in test [1]; 8.91 µM (active) in [3] (parasite line A); 8.91 µM (active) in test [3] (parasite line B); 2.24 µM (active) in test [11]; 0.316 µM (active) in test [4]; 11.2 µM (active) in test [5]. The Potency was 5.01 µM (active) in test [6], 3.55 µM (active) in test [7] and 8.91 µM (active) in test [8]. Moreover, the values for the Z-AUC in test [1] (setting [12]) and in test [1] (measured here: PEO4 Z-AUC) were -1.81 and -1.94, respectively.

As to `CCn1cc(C(=O)O)c(=O)c2cc(F)c(N3CCN(C)CC3)cc21`, the Z-AUC in test [1] was 1.22 (inactive); in [1] (setting [12]), 0.931; in test [1] (measured here: PEO4 Z-AUC) it was 1.07. In addition, the z-score in test [2] (setting [13]) was 0.77; in test [2] (setting [14]), 0.298; in test [2] (setting [15]), 0.753. Further, in test [3] (setting [17]), the activity, negative = inhibition is -21.5% (inactive). In addition, in test [11], the Potency result is “inactive”.

For `CNS(=O)(=O)Cc1ccc2[nH]cc(CCN(C)C)c2c1`, the z-score was found to be 0.748 in test [2] (setting [13]), 0.938 in test [2] (setting [14]) and 0.747 in test [2] (setting [15]). The figures for the activity, negative = inhibition in [3] (setting [16]) and in test [3] (setting [17]) were -10.9% (inactive) and -3.89% (inactive), respectively. In addition, the Potency entry in [11], in test [4], in [5], in test [6], in [7] and in [8] was “inactive” in each case. Besides, the Potency result in test [9] and in test [10] was “inactive” each time.

Consider `COc1cnc(NS(=O)(=O)c2ccc(N)cc2)nc1`, for which the activity, negative = inhibition in [3] (at 12.8 µM (top of the series), parasite line A) is 3.37% (inactive); in test [3] (at 12.8 µM (top of the series), parasite line B) it was 2.7% (inactive). In addition, the Potency result in [11], in test [4], in [5], in test [6], in test [7] and in test [8] was “inactive” each time. Moreover, the Potency result in [9] and in test [10] was “inactive” in each case.

`Cc1onc(-c2ccccc2Cl)c1C(=O)N[C@@H]1C(=O)N2[C@@H]1SC(C)(C)[C@@H]2C(=O)O`: the z-score in test [2] (setting [13]) came to 1.22; in test [2] (setting [14]), 0.834; in test [2] (setting [15]), 1.69.

Turning to `CC(C)Cn1cnc2c(N)nc3ccccc3c21`, the Z-AUC is -0.974 (inactive) in test [1], -0.536 in test [1] (setting [12]) and -1.36 in test [1] (measured here: PEO4 Z-AUC). For the same compound, in test [3] (setting [17]), the activity, negative = inhibition is -10.9% (inactive). Moreover, the Potency result in [11], in test [5], in test [6], in [7], in test [8] and in test [9] was “inactive” throughout. Also, the Potency entry in [10] is “inactive”.

In the case of `CC(C)OC(=O)OCOP(=O)(CO[C@H](C)Cn1cnc2c(N)ncnc21)OCOC(=O)OC(C)C`, the figures for the z-score in test [2] (setting [13]), in test [2] (setting [14]) and in [2] (setting [15]) were 0.412, 0.776 and 0.601, respectively.

As to `CNCC[C@H](Oc1cccc2ccccc12)c1cccs1`, the Potency is 2.24 µM (active) in test [4], 7.08 µM (active) in [5], 11.2 µM (active) in test [6] and 7.94 µM (active) in test [8].
